Data from PubChem BioAssay AID686999 (Broad Institute, 2013).
Measured potencies and affinities stand elsewhere. Results filed as inconclusive are left out. Active and inactive are the calls of the source.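 The calls were made as follows: active = active in every separate test run, each with half-maximal potency at or under twice its top valid dose; inconclusive = the separate test runs give conflicting calls; inactive = inactive in every test run, including signal rising instead.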

Test: Cryptococcus growth inhibition by alamar blue – cell lysis, cherry-picks, replicate tests, mechanism study for C. neoformans antifungal project, dose response (AID 686999)
Settings: 72 h; series mostly up to 35 µM

SMILES | outcome
Fc1ccccc1NC(=S)NN(Cc1ccccc1)c1ccccc1 | inactive
CCOC(=O)NC(=S)Nc1ccc(C(C)(C)C)cc1Br | inactive
Cc1cc(Cl)ccc1NC(=S)NCc1ccc(F)cc1 | inactive
COC(=O)C1=C(C)N(CC(C)C)C(=S)NC1c1ccc(F)cc1 (stereo unspecified) | inactive
COc1ccc(CNC(=S)NCc2ccc(OC(C)C)cc2)cc1 | inactive
COc1ccc(C(=O)NC(=S)Nc2ccccc2N2CCCCC2)cc1[N+](=O)[O-] | inactive
COc1ccccc1CNC(=S)NCc1ccc(Cl)cc1 | inactive
COC(=O)C1=C(C)N(CC(C)C)C(=S)NC1c1cccc(F)c1 (stereo unspecified) | inactive
COc1ccc(NC(=S)NCc2ccc(Cl)cc2)c(OC)c1 | inactive
Cc1cc(C)c2nc(N3CCN(C(=O)c4cccs4)CC3)sc2c1 | inactive
COc1cccc(NC(=S)N2CCC(Cc3ccccc3)CC2)c1 | inactive
Cc1ccc(C)c(NC(=O)C2(C)CCCN2C(=O)C(C)C)c1 (stereo unspecified) | inactive
O=C(NCCN1CCCCC1)[C@H]1N[C@H]2c3ccc(-c4ccncc4)c(=O)n3C[C@H]2[C@@H]1CO | inactive
CCCCNC(=S)N/N=C/c1ccc(C#N)cc1 | inactive
O=C(NC(=S)Nc1ccc(Br)cc1)C1CCC1 | inactive
S=C(NCc1ccccc1)NCC1COc2ccccc2O1 (stereo unspecified) | inactive
COC(=O)C1=C(C)N(Cc2ccc(F)cc2)C(=S)NC1c1cccc(Cl)c1 (stereo unspecified) | inactive
CCc1ccc(C(=O)NC(=S)NCc2cccnc2)cc1 | inactive
Cc1cc(C(=O)NC(=S)Nc2ccccc2N2CCOCC2)ccc1[N+](=O)[O-] | inactive
CCc1nc(N2CCCCC2C)c2oc3ccccc3c2n1 (stereo unspecified) | inactive
COC(=O)C1=C(C)N(Cc2ccccc2)C(=S)N[C@H]1c1cccc(F)c1 | inactive
